Some test systems named below: SK-MEL-2 melanoma; EKVX NSCLC; SN12C renal; UO-31 renal; TK-10 renal; ACHN renal; CAKI-1 renal; A498 renal; CCRF-CEM leukemia; MOLT-4 leukemia; SR leukemia; RPMI-8226 leukemia; OVCAR-8 ovarian; OVCAR-5 ovarian; OVCAR-4 ovarian; SK-OV-3 ovarian; IGROV1 ovarian; OVCAR-3 ovarian; HS 578T breast; NCI/ADR-RES ovarian.
What all share (assay): NCI-60 one-dose screen, 48 h (100 = growth as untreated, 0 = no growth, -100 = all killed)
Holding throughout (details): 10 µM unless noted

This is part of a sample that, as a whole, favours compounds with a hit. Of some 83,000 tested, about 20% had one in any assay.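 The endpoint reported here, percent growth, reads 100 for growth as untreated, 0 for no net growth and -100 for all cells dead.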 Values without a mark were called inactive. The source made the active and inactive calls. Rule for the calls: active = growth percent below 10; inactive = the rest.

On to `O=C(/C=C/c1cn(-c2ccccc2)nc1-c1ccccc1)OCc1cn(-c2cccc([N+](=O)[O-])c2)nn1`, for which the growth with SK-MEL-2 melanoma was 87.8%; in the assay on EKVX NSCLC, 85.9%; with SN12C renal, 92.7%; in the assay with UO-31 renal it was 68.7%; in the assay on TK-10 renal, 98.6%; in the assay with ACHN renal, 90.1%. Further, the growth in the assay on CAKI-1 renal was 82.5%; with A498 renal it was 66.7%; in the assay on CCRF-CEM leukemia, 81.1%; in the assay on MOLT-4 leukemia, 85.8%; in the assay with SR leukemia it was 87.4%; with RPMI-8226 leukemia, 80.4%. Further, the growth with OVCAR-8 ovarian was 82.6%; in the assay on OVCAR-5 ovarian it was 94.1%; in the assay on OVCAR-4 ovarian, 83.3%; with SK-OV-3 ovarian, 83.5%; in the assay with IGROV1 ovarian, 98.2%; in the assay on OVCAR-3 ovarian it was 96.8%. Besides, the figures for the growth in the assay with HS 578T breast and in the assay with NCI/ADR-RES ovarian were 89.9% and 95.4%, respectively.
As to `CS(=O)(=O)c1ccc(C(=O)N2N=C(c3ccccc3)CC2c2ccc3c(c2)OCO3)cc1` (stereo not given), the growth in the assay with SK-MEL-2 melanoma is 89.8%; with EKVX NSCLC, 93.4%; in the assay on SN12C renal, 94.4%; with UO-31 renal, 66.5%; in the assay on TK-10 renal, 107%; in the assay on ACHN renal, 107%. Further, the growth with CAKI-1 renal was 92.5%; with A498 renal it was 86.2%; in the assay with CCRF-CEM leukemia, 105%; in the assay with MOLT-4 leukemia, 52.4%; in the assay on SR leukemia, 90.9%; with RPMI-8226 leukemia, 95.7%. The growth was 100% in the assay on OVCAR-8 ovarian; 100% with OVCAR-5 ovarian; 99.3% in the assay on OVCAR-4 ovarian; 83.7% with SK-OV-3 ovarian; 96.2% in the assay on IGROV1 ovarian; 106% in the assay with OVCAR-3 ovarian. Besides, the figures for the growth in the assay with HS 578T breast and in the assay on NCI/ADR-RES ovarian were 95.7% and 103%, respectively.
As to `COc1ccc(-c2cc(-c3cn(-c4cccc(Cl)c4)nc3-c3ccc(OC)cc3)[nH]c(=S)n2)cc1`, the growth was 88.9% in the assay with SK-MEL-2 melanoma; 90.4% in the assay on EKVX NSCLC; 73.6% in the assay on SN12C renal; 84.7% with UO-31 renal; 93.8% in the assay with TK-10 renal; 80.5% in the assay with ACHN renal. Besides, the growth in the assay on CAKI-1 renal is 104%; in the assay on A498 renal, 69.3%; with CCRF-CEM leukemia it was 73.6%; in the assay with MOLT-4 leukemia, 42.4%; in the assay with SR leukemia it was 75.3%; in the assay with RPMI-8226 leukemia it was 50.1%. Besides, the growth in the assay with OVCAR-8 ovarian was 84%; with OVCAR-5 ovarian, 97%; with OVCAR-4 ovarian, 75.8%; in the assay on SK-OV-3 ovarian it was 90.1%; in the assay on IGROV1 ovarian, 59.4%; with OVCAR-3 ovarian, 108%. Moreover, the figures for the growth with HS 578T breast and in the assay on NCI/ADR-RES ovarian were 88.7% and 99.6%, respectively.
`CC(C)(C)c1nn(-c2ccccc2)c2c1C(=O)CSC(c1ccc3c(c1)OCO3)N2` (stereo not given): the growth is 101% with SK-MEL-2 melanoma; 80.2% with EKVX NSCLC; 91.3% in the assay with SN12C renal; 74.8% in the assay with UO-31 renal; 103% in the assay on TK-10 renal; 107% in the assay with ACHN renal. The growth with CAKI-1 renal is 81.4%; in the assay with A498 renal, 113%; in the assay with CCRF-CEM leukemia, 98.1%; with MOLT-4 leukemia, 86%; in the assay with SR leukemia, 78.8%; in the assay on RPMI-8226 leukemia it was 102%. Moreover, the growth with OVCAR-8 ovarian is 109%; in the assay on OVCAR-5 ovarian it was 95.7%; in the assay on OVCAR-4 ovarian it was 103%; in the assay with SK-OV-3 ovarian, 95.4%; with IGROV1 ovarian, 88.5%; in the assay on OVCAR-3 ovarian it was 93.2%. Also, the growth with HS 578T breast was 101%; in the assay on NCI/ADR-RES ovarian it was 88.2%.
With `COc1cccc(/C(C)=N/NC(=O)CSc2nc3ccccc3c(=O)n2CCc2ccc(S(N)(=O)=O)cc2)c1`, the growth with SK-MEL-2 melanoma is 30%; in the assay on EKVX NSCLC, 96.9%; in the assay on SN12C renal, 39.6%; with UO-31 renal, 98.9%; in the assay on TK-10 renal, 32.3%; with ACHN renal, 85%. The growth with CAKI-1 renal was 70.5%; in the assay with A498 renal, 72.1%; in the assay with CCRF-CEM leukemia, 22.3%; in the assay with MOLT-4 leukemia, 14.4%; with SR leukemia, -1.96% (active); in the assay with RPMI-8226 leukemia it was 4.78% (active). Further, the growth in the assay with OVCAR-8 ovarian is 7.61% (active); with OVCAR-5 ovarian it was 73.2%; in the assay on OVCAR-4 ovarian, -7.35% (active); in the assay on SK-OV-3 ovarian, 43.7%; in the assay with IGROV1 ovarian, 77.1%; in the assay with OVCAR-3 ovarian it was 20%. The figures for the growth in the assay on HS 578T breast and in the assay with NCI/ADR-RES ovarian were 29.8% and 74.7%, respectively.
`COc1cc(C2CC(c3ccc(Cl)cc3)=NN2C=O)ccc1Oc1ccnc2cc(Cl)ccc12` (stereo not given): the growth with SK-MEL-2 melanoma is 86.7%; in the assay with EKVX NSCLC, 59%; with SN12C renal it was 77.3%; in the assay on UO-31 renal it was 80.8%; in the assay on TK-10 renal, 83%; in the assay on ACHN renal, 41%. The growth was 58.5% in the assay with CAKI-1 renal; 62.6% in the assay on A498 renal; 68.8% in the assay on CCRF-CEM leukemia; 62% with MOLT-4 leukemia; 63.2% with SR leukemia; 65.1% in the assay with RPMI-8226 leukemia. The growth with OVCAR-8 ovarian was 44.6%; in the assay on OVCAR-5 ovarian, 92.7%; in the assay with OVCAR-4 ovarian, 28.1%; in the assay with SK-OV-3 ovarian it was 60%; in the assay with IGROV1 ovarian, 97%; in the assay on OVCAR-3 ovarian, 73.4%. The growth is 35.5% with HS 578T breast and 76.6% in the assay with NCI/ADR-RES ovarian.
On to `CCN1C(=O)C(C)C=C(C)C=C1C` (stereo not given), for which the growth is 102% with SK-MEL-2 melanoma; 114% in the assay with EKVX NSCLC; 112% in the assay with SN12C renal; 86.8% with UO-31 renal; 105% with TK-10 renal; 102% in the assay with ACHN renal. In addition, the growth in the assay on CAKI-1 renal was 107%; with A498 renal it was 112%; in the assay on CCRF-CEM leukemia it was 102%; in the assay with MOLT-4 leukemia, 92.4%; with SR leukemia it was 110%; in the assay with RPMI-8226 leukemia, 115%. Further, the growth in the assay with OVCAR-8 ovarian was 102%; with OVCAR-5 ovarian it was 106%; in the assay on OVCAR-4 ovarian, 119%; in the assay on SK-OV-3 ovarian, 106%; in the assay on IGROV1 ovarian, 106%; in the assay with OVCAR-3 ovarian, 92.6%. Moreover, the growth with HS 578T breast is 102%; in the assay with NCI/ADR-RES ovarian, 119%.
As to `C=C1C(=O)O[C@H]2[C@H]1CC/C(COC(=O)NCc1cccc(OC)c1)=C\CC[C@@]1(C)O[C@@H]21`, the growth is 40.9% with SK-MEL-2 melanoma; 54.8% in the assay on EKVX NSCLC; 31.6% with SN12C renal; -9.04% (active) with UO-31 renal; -11.7% (active) with TK-10 renal; 2.37% (active) with ACHN renal. Further, the growth was 10.4% with CAKI-1 renal; 81.1% in the assay with A498 renal; -15% (active) in the assay on CCRF-CEM leukemia; -7.57% (active) in the assay on MOLT-4 leukemia; 8.59% (active) with SR leukemia; -23.1% (active) in the assay on RPMI-8226 leukemia. For the same compound, the growth is 46.1% in the assay with OVCAR-8 ovarian; 66.6% with OVCAR-5 ovarian; 49% in the assay with OVCAR-4 ovarian; 71.6% in the assay with SK-OV-3 ovarian; 32.8% with IGROV1 ovarian; -7.55% (active) in the assay with OVCAR-3 ovarian. Moreover, the growth is 75.7% with HS 578T breast and 57.3% in the assay with NCI/ADR-RES ovarian.

(Values after PubChem BioAssay (NCI).)
